# Screening results deposited in PubChem by National Center for Advancing Translational Sciences (NCATS).
# This is a sample that favours compounds with a hit; in the whole collection about 9.3% have one here.
# FLuc modulator: counter-screen for miR-21 project: firefly luciferase inhibitors or activators. P08659. purified FLuc, Km substrates, luminescence inhibition. Potency, µM (series often up to 57.5 µM), for the others: at the top dose activity change, negative = inhibition, actives largely listed as inhibitors. 6.9% of 360,000 active;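 also: plate controls were vehicle for no effect and reference inhibitor for full effect; nearly all actives have a fitted effect of over 55% in size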
# Target sequence (P08659 whole entry, looked up): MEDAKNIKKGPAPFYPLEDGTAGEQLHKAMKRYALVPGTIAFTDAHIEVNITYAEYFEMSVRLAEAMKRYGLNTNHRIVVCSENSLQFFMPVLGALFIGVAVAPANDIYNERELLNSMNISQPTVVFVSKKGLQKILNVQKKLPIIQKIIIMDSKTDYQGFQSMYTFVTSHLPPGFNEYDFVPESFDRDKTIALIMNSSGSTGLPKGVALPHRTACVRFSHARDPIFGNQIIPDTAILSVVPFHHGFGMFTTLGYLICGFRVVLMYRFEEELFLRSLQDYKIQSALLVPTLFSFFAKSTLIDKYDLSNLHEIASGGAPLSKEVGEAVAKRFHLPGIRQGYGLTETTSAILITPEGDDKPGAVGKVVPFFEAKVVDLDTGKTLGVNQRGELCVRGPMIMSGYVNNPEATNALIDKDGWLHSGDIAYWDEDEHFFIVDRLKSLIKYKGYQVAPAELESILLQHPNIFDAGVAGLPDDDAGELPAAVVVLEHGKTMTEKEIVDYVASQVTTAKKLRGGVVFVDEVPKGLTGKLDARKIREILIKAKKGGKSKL
#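 Biochemical qHTS of compounds, final roughly 60 µM downward over six points, against 10 nM purified firefly luciferase using Km concentrations of substrates (10 uM D-luciferin, 10 uM ATP) in Tris acetate pH 7.5 buffer; luminescence output.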
# NPC1 prom act: activators of NPC1 promoter | Huh7 NPC1 promoter luciferase reporter, 24 h | Potency, µM (doses to about 9.22 µM), without a hit: at the top dose activation, most hits filed as activators | 2.4% of 320,000 active | AID 485313; also: % of control where 0% means no effect; nearly all actives have a fitted effect of over 60% in size
#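 Quantitative HTS used a cell-based reporter: Huh7 cells stably bearing the NPC1 promoter upstream of luciferase were treated with compounds for 24 h, and promoter activation was read as luminescence.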
# ELG1 DNA repair: blocks ELG1-dependent DNA repair in HEK293T cells; 2.3% of 330,000 active; Potency, µM (titrated, usually from 46.1 µM), inactives show top-dose activity change, negative = inhibition, actives largely listed as inhibitors; HEK293T ELG1-luciferase reporter, luminescence, 16 h; DNA damage induced by 5-fluorouridine; also: % is scaled to controls: 0 for no effect and ±100 for the full control effect; nearly all actives have a fitted effect of over 55% in size
#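 Reporter activity after DNA damage by 5-fluorouridine is monitored. Compound-treated cells incubate 16 hr at 37 °C, then ONE-Glo is added for 30 min before luminescence reading.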
# Rab9 prom act: activators of Rab9 promoter; Huh7 Rab9 promoter-luciferase reporter, luminescence, 24 h; Potency, µM (top dose mostly 9.22 µM), for inactives: at the highest dose activation, negative = inhibition, usual class: activators; 2.8% of 320,000 active; AID 485297; also: % of control where 0% means no effect; nearly all actives have a fitted effect of over 60% in size
#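 Measured in stably transfected Huh7 cells bearing a Rab9 promoter–luciferase construct: 24 h compound treatment at 37 °C, followed by luminescence detection.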
# ELG1 genotox: induces genotoxicity in HEK293T cells with luciferase-tagged ELG1 | 1.3% of 330,000 active | Potency, µM (series often up to 46 µM), inactives show at the top dose activity change, positive = activation, usual class: activators | HEK293T ELG1-luciferase reporter, luminescence, 16 h; also: % of control where 0% means no effect; nearly all actives have a fitted effect of over 60% in size
#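 DMSO vehicle served as control against compound-treated ELG1-luciferase HEK293T cells; exposure lasted 16 hr at 37 °C and 5% CO2, followed by ONE-Glo luminescence detection after 30 min.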
# SMN2 splice enh: increases expression of the SMN2 splice variant; HEK293 SMN2-luciferase splicing reporter, luminescence, 30-36 h; Potency, µM (series often up to 46.1 µM), inactives show at the top dose activity change, positive = activation, hits mostly activators; 2.8% of 210,000 active; AID 1458; also: % of control where 0% means no effect; nearly all actives have a fitted effect of over 55% in size
#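 qHTS luciferase splicing reporter: luminescence rises when SMN2 exon 7 is included in transfected HEK293 cells. Compound exposure lasted 30-36 h at 37C, with 4.5 mM final sodium butyrate as control, followed by a ONE-Glo read.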
# The depositor's hits bear a star; ? = inconclusive; · = no result shown. Calls follow the shape of the dose curve; as a rule, active = well fitted curve in the direction sought with a large enough effect; inconclusive = small, poorly fitted or top-dose-only effect, or another doubt; inactive = no such curve, though single readings can be large; an effect the other way counts as inactive or inconclusive. Potency is read from the fitted curve at half-maximal effect.
SMILES,FLuc modulator,NPC1 prom act,ELG1 DNA repair,Rab9 prom act,ELG1 genotox,SMN2 splice enh
Cc1ccc2c(c1)C(N1CCCC1=O)CC(c1ccco1)N2 (stereo unspecified),1.2µM*,3.2µM*,?,2.2µM*,?,13µM*
O=C(Nc1ccc(N2CCOCC2)cc1)c1cn2ccccc2n1,1.7µM*,?,?,?,3%,?
Nc1ccc2c(c1)C(=O)c1ccccc1C2=O,13µM*,?,?,4µM*,?,16µM*
COc1cc(SC)ccc1C(=O)Nc1ccccc1,6.7µM*,8%,?,28%,?,?
COc1cccc2oc(-c3ccco3)cc(=O)c12,15µM*,?,?,?,?,16µM*
O=C(NC(Cc1c[nH]c2ccccc12)C(=O)NCCCN1CCOCC1)c1cccs1 (stereo unspecified),4%,0%,13%,-3%,1%,19%
C(=N\Nc1nc(N2CCCC2)nc(N2CCCC2)n1)/c1ccncc1,-3%,-1%,-20%,-5%,-6%,-14%
CC1CCC2(CC1)NC(=O)N(CC(=O)Nc1ccc3c(c1)OCCO3)C2=O (stereo unspecified),27µM*,?,?,3.5µM*,?,?
CCN(CC)c1ccc(/C=N/N=C(c2ccccc2)c2ccccc2)c(O)c1,1%,-1%,-8%,-4%,-2%,-29%
Cc1occc1C(=O)N/N=C/C(Br)=C/c1ccccc1,2.7µM*,1.8µM*,?,0.89µM*,?,8.9µM*
CC(=O)/C(=N\Nc1ccc(C)cc1)N1CCOCC1,-4%,2%,4%,-1%,3%,·
Cc1oc(-c2ccccc2)cc1C(=O)Nc1cccc(/C=C/C(=O)O)c1,15µM*,-1%,0%,-1%,1%,3%
CCOCC(=O)Nc1c(C(=O)Nc2ccccc2OC)oc2ccccc12,-18%,29%,24%,?,10%,-11%
CCCCCC(=O)Nc1cccc(C2=NOC3(C2)C[C@@H](C(N)=O)N(C(=O)Cc2ccc([N+](=O)[O-])cc2)C3)c1 (stereo partly specified),-15%,-4%,13µM*,-10%,1%,·
Cn1c(SCC(=O)c2ccccc2)nnc1-c1cnccn1,?,?,?,3.2µM*,?,24%
Cc1c(Cl)cccc1N1CCn2c1nc1c2c(=O)n(CC(=O)O)c(=O)n1C,6%,·,·,·,·,3%
N=C1SCC(=O)N1/N=C/c1ccccc1,5.4µM*,0%,?,1%,-20%,-33%
COc1cc(/C=C/c2noc(-c3ccccc3O)n2)ccc1OC(C)=O,12µM*,?,?,?,13µM*,·
Cc1ccc(NS(=O)(=O)c2ccc(-c3csc(C)n3)s2)c(C)c1,-4%,-1%,?,-7%,-7%,·
COc1ccc(C(=O)N(Cc2ccco2)Cc2ccccc2F)cc1Cl,-5%,·,·,·,·,-37%
CCCOc1cccc(C(=O)NC(=S)Nc2cccc(NC(=O)c3ccccc3Cl)c2)c1,2%,-8%,?,1%,-2%,-18%
CC(C)CC[n+]1ccn(-c2nc3ccccc3nc2[N-]S(=O)(=O)c2ccc(Cl)cc2)c1,0%,2%,-4%,-7%,-1%,·
COc1ccc(CCNC(=O)c2ccc(CS(=O)(=O)Cc3cccc(C)c3)o2)cc1OC,0%,-3%,23µM*,-10%,-13%,·
Cc1ccccc1OCC(=O)N/N=C/c1c(C)nn(-c2ccccc2)c1Cl,?,-6%,-9%,-8%,0%,17%
O=C(COc1ccccc1)Nc1nnc(S(=O)(=O)N2CCCC2)s1,2%,-5%,8%,-12%,-1%,·
SMILES,FLuc modulator,NPC1 prom act,ELG1 DNA repair,Rab9 prom act,ELG1 genotox,SMN2 splice enh
COc1ccccc1N1CCN(C2CCCN(C(=O)c3cccc(-c4ccco4)c3)C2)CC1 (stereo unspecified),4%,-1%,23µM*,-3%,-22%,·
CCOC(=O)N/N=C/c1ccccc1OCc1ccc(Cl)cc1,15µM*,-2%,3%,-5%,2%,27%
COCCCNC(=S)N1CCN(c2nc(C)nc3sc4c(c23)CCCC4)CC1,0%,2%,21µM*,1%,-7%,·
CC(=O)NCCc1nc2ccccc2n1CCCCOc1ccc(Cl)cc1,4%,·,·,·,·,-44%
CC[n+]1c(/C=C/c2ccc(OC(C)=O)c(OC)c2)ccc2ccccc21,19µM*,-23%,?,-13%,?,·
COc1ccc(CNC(=O)c2cc3cccc(OC)c3oc2=N)cc1,-4%,-2%,-1%,5%,?,·
CC(C)N(CC(O)COc1ccc(CC(N)=O)cc1)CC(O)COc1ccc(CC(N)=O)cc1 (stereo unspecified),5%,-1%,-5%,1%,0%,·
Cc1nc(C)c(CCNS(=O)(=O)c2ccc(F)cc2)s1,-5%,·,·,·,·,·
CC(C)(C)c1cc(OC(=O)c2ccccc2F)ccc1O,27µM*,1%,-7%,-2%,-1%,·
COCCn1c(C)cc(C(=O)COC(=O)/C=C/c2c(C)nn(C3CCS(=O)(=O)C3)c2Cl)c1C (stereo unspecified),2%,1%,?,0%,-2%,·
O=C1c2ccccc2CN1c1ccccc1,17µM*,?,?,2µM*,?,·
COc1cc(C(=O)Oc2ccccc2/C=N/NC(=O)c2ccc(C)cc2)cc(OC)c1OC,6µM*,?,?,?,17%,-65%
CCCCOC(=O)C1=C(C)NC(=O)NC1c1cccc([N+](=O)[O-])c1 (stereo unspecified),10%,2%,6.5µM*,2%,-11%,·
CCOC(=O)c1[nH]c(C)c(C(=O)N2CCN(c3ccc(OC)cc3)CC2)c1C,5%,-9%,-4%,-8%,0%,-28%
O=C(NCc1ccccc1)C1CCN(S(=O)(=O)c2ccc(Cl)cc2)CC1,1%,0%,-1%,0%,-1%,·
CC(=O)N1CCN(c2ccc(Nc3nc(C)nc4c3oc3ccccc34)cc2)CC1,-3%,-6%,?,-4%,-30%,-40%
CCCCn1c(N)c(N(CCOC)C(=O)c2cccc(S(=O)(=O)N3CCCCCC3)c2)c(=O)[nH]c1=O,0%,-2%,9%,-5%,1%,·
COc1cc(C(c2c(C)[nH][nH]c2=O)c2c(C)[nH][nH]c2=O)ccc1OCc1ccc([N+](=O)[O-])cc1,-20%,19%,?,0%,18µM*,18µM*
O=C(Nc1ccc2c(c1)OCCO2)c1oc2ccccc2c1NC(=O)C1CC1,?,1%,?,17%,-6%,?
C=CCn1c(N)c(C(=O)OCCC)c2nc3ccccc3nc21,-8%,3%,16µM*,6%,-4%,·
